Test results from PubChem BioAssay AID1159580 (chemical genetic matrix, 2015).
Several values for one entry are separate records, joined by “and”; a condition that tells them apart may be missing. Equal entries are not always repeated. Out of some 5,500 compounds screened, about 2,000 (36%) were called active. About 18% were inconclusive and are not listed. Rule as the data show it: active = normalized growth mostly below about 0.91 (no sharp cut-off); inconclusive = no clear call, values can overlap the other calls; inactive = mostly above about 0.92. Some of the results follow.

Assay: chemical genetic growth profiling, strain panel (AID 1159580);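 also: tested at 20 µM; growth read once vehicle control cultures reached saturation at 30 °C; 1 = growth at the plate median or of vehicle wells; lower values mean less growth of the strain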
Settings: S. cerevisiae deletion strains, growth OD

Measured: normalized growth

O=C(O)c1cc2ccccc2[nH]1
inactive: locus YAL013W, strain DEP1, stronger effect = lower value 1.01 | locus YAL021C, strain ccr4, stronger effect = lower value 0.969 | locus YAL026C, strain drs2, stronger effect = lower value 0.99 | locus YAL030W, strain snc1, stronger effect = lower value 1 | locus YBL061C, strain skt5, stronger effect = lower value 0.996 | locus YBR009C, strain hhf1, stronger effect = lower value 0.996 | locus YBR021W, strain FUR4, stronger effect = lower value 0.98 | locus YBR023C, strain chs3, stronger effect = lower value 0.994 | locus YBR171W, strain sec66, stronger effect = lower value 0.982 | locus YBR229C, strain ROT2, stronger effect = lower value 1 | locus YBR231C, strain swc5, stronger effect = lower value 0.994 | locus YBR279W, strain paf1, stronger effect = lower value 0.991 | locus YCL011C, strain gbp2, stronger effect = lower value 0.98 | locus YCL016C, strain dcc1, stronger effect = lower value 0.998 | locus YCL029C, strain bik1, stronger effect = lower value 1.01 | locus YCL061C, strain MRC1, stronger effect = lower value 0.973 | locus YCL069W, strain vba3, stronger effect = lower value 0.984 | locus YCR088W, strain abp1, stronger effect = lower value 0.98 | locus YDL005C, strain med2, stronger effect = lower value 0.982 | locus YDL035C, strain GPR1, stronger effect = lower value 1.01 | locus YDL040C, strain nat1, stronger effect = lower value 0.995 | locus YDL074C, strain BRE1, stronger effect = lower value 1.01 | locus YDL101C, strain DUN1, stronger effect = lower value 1.02 | locus YDL134C, strain PPH21, stronger effect = lower value 1.01 | locus YDL185W, strain tfp1, stronger effect = lower value 1.01 | locus YDL192W, strain arf1, stronger effect = lower value 1.02 | locus YDR001C, strain nth1, stronger effect = lower value 0.977 | locus YDR069C, strain doa4, stronger effect = lower value 1 | locus YDR101C, strain arx1, stronger effect = lower value 1.02 | locus YDR137W, strain rgp1, stronger effect = lower value 0.938 | locus YDR150W, strain NUM1, stronger effect = lower value 1.01 | locus YDR159W, strain sac3, stronger effect = lower value 0.982 | locus YDR162C, strain NBP2, stronger effect = lower value 1.04 | locus YDR195W, strain ref2 0.978 | locus YDR297W, strain sur2, stronger effect = lower value 0.981 | locus YDR318W, strain mcm21, stronger effect = lower value 1.01 | locus YDR334W, strain swr1, stronger effect = lower value 0.958 | locus YDR335W, strain msn5, stronger effect = lower value 0.987 | locus YDR388W, stronger effect = lower value 1.01 | locus YDR392W, strain spt3, stronger effect = lower value 0.947 | locus YDR502C, strain sam2, stronger effect = lower value 1.01 | locus YEL003W, strain gim4, stronger effect = lower value 0.978 | locus YEL037C, strain rad23, stronger effect = lower value 0.982 | locus YEL061C, strain CIN8 (second series), stronger effect = lower value 0.981 | locus YEL061C, strain CIN8, stronger effect = lower value 1 | locus YER015W, strain faa2, stronger effect = lower value 0.989 | locus YER016W, strain bim1, stronger effect = lower value 1 | locus YER110C, stronger effect = lower value 1.02 | locus YER111C, strain swi4, stronger effect = lower value 0.997 | locus YER155C, strain BEM2 (second series), stronger effect = lower value 1.01 | locus YER155C, strain BEM2, stronger effect = lower value 0.992 | locus YER167W, strain BCK2, stronger effect = lower value 1.01 | locus YFR010W, strain ubp6, stronger effect = lower value 0.968 | locus YGL078C, strain dbp3, stronger effect = lower value 0.995 | locus YGL086W, strain mad1, stronger effect = lower value 1.02 | locus YGL167C, strain pmr1, stronger effect = lower value 0.993 | locus YGL173C, strain kem1, stronger effect = lower value 0.975 | locus YGL227W, strain vid30, stronger effect = lower value 0.982 | locus YGL240W, strain doc1, stronger effect = lower value 1 | locus YGL248W, strain PDE1, stronger effect = lower value 1 | locus YGL253W, strain hxk2, stronger effect = lower value 0.987 | locus YGR078C, strain PAC10, stronger effect = lower value 0.99 | locus YGR135W, strain pre9, stronger effect = lower value 1.01 | locus YGR229C, strain SMI1, stronger effect = lower value 0.999 | locus YGR252W, strain gcn5, stronger effect = lower value 0.984 | locus YHR013C, strain ard1, stronger effect = lower value 1 | locus YHR027C, strain rpn1, stronger effect = lower value 1.02 | locus YHR030C, strain SLT2, stronger effect = lower value 1.01 and 1.03 | locus YHR079C, strain IRE1 (second series), stronger effect = lower value 1.01 | locus YHR079C, strain IRE1, stronger effect = lower value 1 | locus YHR094C, strain hxt1, stronger effect = lower value 1.02 | locus YHR129C, strain ARP1, stronger effect = lower value 1.01 | locus YHR142W, strain chs7, stronger effect = lower value 0.928 | locus YHR200W, strain rpn10, stronger effect = lower value 1.02 | locus YIL066C, strain RNR3, stronger effect = lower value 1.02 | locus YIL073C, strain SPO22, stronger effect = lower value 1.07 | locus YIL125W, strain kgd1, stronger effect = lower value 0.995 | locus YIR030C, strain dcg1, stronger effect = lower value 1.01 | locus YJL092W, strain hpr5, stronger effect = lower value 0.97 | locus YJL095W, strain BCK1 (second series), stronger effect = lower value 1 | locus YJL095W, strain BCK1, stronger effect = lower value 1.01 | locus YJL115W, strain asf1, stronger effect = lower value 0.975 | locus YJL129C, strain trk1, stronger effect = lower value 0.971 | locus YJL134W, strain LCB3, stronger effect = lower value 1.01 | locus YJL154C, strain vps35, stronger effect = lower value 0.966 | locus YJL164C, strain tpk1, stronger effect = lower value 1 | locus YJL166W, strain qcr8, stronger effect = lower value 1 | locus YJL168C, strain set2, stronger effect = lower value 1.02 | locus YJL187C, strain SWE1 (second series), stronger effect = lower value 1.01 | locus YJL187C, strain SWE1, stronger effect = lower value 0.988 | locus YJR043C, strain POL32, stronger effect = lower value 0.99 | locus YJR066W, strain TOR1, stronger effect = lower value 0.935
